This is a sample that favours compounds with a hit; in the whole collection about 1.5% have one here.
RN4220 kill: S. aureus RN4220 growth inhibition | OD600, 16 h | inhibition, % (concentration not given with the values) | 330,000 tested, 0.33% active | AID 1259311; in the data active = inhibition above about 85%
PriA SSB inh: inhibitors of Klebsiella pneumoniae PriA binding to SSB C-terminal tail; inhibition, % at 33 µM; AID 1272365; 430,000 tested, 0.6% active; AlphaScreen SSBct-PriA binding, biotinylated peptide; in the data active = inhibition mostly above about 37%, no sharp cut-off; inactive = mostly below about 20%
CCHF vOTU inh-1: CCHFV vOTU protease inhibition; Pep-AMC fluorescence; inhibition, % at 11.5 µM; 370,000 tested, 0.55% active
DUSP3 inh: blocks human VHR1 dual specificity phosphatase; inhibition, % at 13.3 µM; P51452; 290,000 tested, 0.52% active; recombinant VHR phosphatase, pNPP absorbance; AID 1654; in the data active = inhibition above about 50%
Target sequence (P51452 whole entry, looked up): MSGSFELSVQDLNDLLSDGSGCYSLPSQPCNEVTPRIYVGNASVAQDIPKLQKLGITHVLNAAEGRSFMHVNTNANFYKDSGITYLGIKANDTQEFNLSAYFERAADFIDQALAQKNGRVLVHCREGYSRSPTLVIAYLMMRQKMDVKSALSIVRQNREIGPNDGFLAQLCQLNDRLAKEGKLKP
Sa ugtP lethal: compounds lethal to S. aureus RN4220 ugtP deletion mutant | OD600 growth, 16 h | growth inhibition, % (no concentration beside the values) | 330,000 tested, 0.54% active; in the data active = growth inhibition above about 68%
CCHF vOTU inh-2: confirmation of CCHF virus vOTU protease inhibitors; AID 686976; 1,900 tested, 17% active; inhibition, % at 11.5 µM; shares compounds with CCHF vOTU inh-1; Recombinant CCHFV vOTU, Pep-AMC fluorescence
Numbers stand for hits; i = inactive; nt = no result given. Rule as the data show it, unless noted: active = inhibition above about 30%; inactive = the rest.

SMILES	RN4220 kill	PriA SSB inh	CCHF vOTU inh-1	DUSP3 inh	Sa ugtP lethal	CCHF vOTU inh-2
COc1ccccc1OCC(=O)Nc1cc(C)nn1-c1nc2c(F)cccc2s1	nt	i	nt	nt	nt	nt
CC(=O)Nc1ccc(S(=O)(=O)NCC2CCC(C(=O)NCCCN(C)Cc3ccccc3)CC2)cc1 (stereo not given)	i	i	i	i	i	nt
O=C(Cc1ccccc1)NCC(=O)NN=Cc1ccc([N+](=O)[O-])s1	i	i	nt	nt	i	nt
Cc1c(N=Nc2c(O)[nH]c(=S)[nH]c2=O)c(=O)n(-c2ccccc2)n1C	i	53	i	i	i	nt
CN1CCS/C1=C/C=C1\SC(=S)N(CC(=O)O)C1=O	i	i	34.6	i	i	i
CCN1C(=O)CSC1=NS(=O)(=O)c1ccccc1	i	i	nt	nt	i	nt
CCOc1ccccc1C(=O)Nc1ccc2c(c1)CN(S(=O)(=O)c1ccccc1)CC2	nt	i	nt	nt	nt	nt
CC(=O)Nc1ccc(S(=O)(=O)NC2=C(N3CCN(c4ccc(F)cc4)CC3)C(=O)c3ccccc3C2=O)cc1	i	i	77	i	i	69
COc1ccc(C(=O)CC(=O)c2ccc(F)cc2)cc1	i	i	i	nt	i	nt
COc1ccc(Nc2ccc3c(c2)=NC2(CCCCC2)[N+]=3[O-])cc1	i	65	i	i	i	nt
Cc1nc(N2CCOCC2)nc(N2CCCCC2)c1[N+](=O)[O-]	i	i	44	i	i	i
CCN(CC)C(=O)c1cccc(-c2csc(C(O)c3ccc(F)c(F)c3)n2)c1 (stereo not given)	nt	nt	29.6	nt	nt	i
CCCCNC(=O)c1cccc(S(=O)(=O)N2CC3(C)CC2CC(C)(C)C3)c1 (stereo not given)	i	i	30.8	nt	i	i
COc1ccc(N(C)C(=O)Nc2ccc3nsnc3c2)cc1	i	i	i	i	i	nt
COc1ccc(CNc2ccc3cn[nH]c3c2)c(OC)c1OC	i	i	40	i	i	i
COC(=O)c1ccc(OCC(=O)Nc2ccsc2C(=O)OC)cc1	i	i	i	i	i	nt
COc1ccc(C(O)c2nc(-c3ccc4ccccc4c3)cs2)cc1 (stereo not given)	nt	nt	39	nt	nt	i
Cc1cccc2c(=O)c(-c3ccc(Cl)cc3)c(NC(=O)c3ccco3)oc12	i	i	30	i	i	i
COCCNC(=O)c1cccc(S(=O)(=O)N2CC3(C)CC2CC(C)(C)C3)c1 (stereo not given)	i	i	33.0	nt	i	i
COc1ccccc1-c1cc(=O)c2c(O)ccc([N+](=O)[O-])c2o1	i	i	i	i	i	nt
Cc1cccc(OCC(=O)Nc2ccc3c(c2)N(C)C(=O)C(C)(C)CO3)c1	nt	i	nt	nt	nt	nt
COc1ccc(NC(=S)Nc2ccc3nsnc3c2)cc1	i	i	118	i	i	100
CN1CCN(C(=O)C2CCC(CNS(=O)(=O)c3cccc4cccnc34)CC2)CC1 (stereo not given)	i	i	i	i	i	nt
CC1(C(=O)Nc2cccc(OC(F)(F)F)c2)Cc2c(-c3ccc4c(c3)OCO4)ccnc2O1 (stereo not given)	nt	nt	31	nt	nt	i
O=C(NN=Cc1cccc([N+](=O)[O-])c1)c1cccc2cc[nH]c12	i	i	nt	nt	i	nt
SMILES	RN4220 kill	PriA SSB inh	CCHF vOTU inh-1	DUSP3 inh	Sa ugtP lethal	CCHF vOTU inh-2
Cc1ccc([C@H]2C(C(=O)O)=CC[C@@H](c3ccc(Cl)c(Cl)c3)N2S(=O)(=O)c2ccc(C)cc2)cc1	i	i	40	nt	i	i
O=C1NC(Cc2ccc(O)cc2)c2nc3cc(F)c(F)cc3c(=O)n2-c2cc3ccccc3cc21 (stereo not given)	nt	nt	29.9	nt	nt	i
COC1=C(Nc2ccc(O)cc2)C(=O)c2ccccc2C1=O	i	i	40	i	i	i
C[C@@H]1CCCCO[C@H](CN(C)C(=O)Cc2ccccc2)[C@@H](C)CN([C@H](C)CO)C(=O)c2cc(NC(=O)Nc3ccccc3)ccc2O1	nt	nt	30.6	nt	nt	i
Cc1ccc2nc3c(c(C(=O)O)c2c1)CCC3	i	i	i	i	i	nt
COc1ccc(C(=O)NCCS(=O)(=O)N2CCCCCC2)cc1	i	i	i	nt	i	nt
COc1ccccc1C(=O)Nc1ccc(NC(=O)C2CCCCC2)nc1	i	i	39.4	i	i	i

High-throughput results: PubChem BioAssay, several laboratories
